TDP1 cell noCPT: qHTS for Inhibitors of human tyrosyl-DNA phosphodiesterase 1 (TDP1): qHTS in cells in absence of CPT. DT40 Tdp1-/- hTDP1 cells, no CPT, ATP luminescence, 48 h. Potency, µM (doses to about 46.2 µM), without a hit: at the highest dose activity change, negative = growth inhibition, hits mostly inhibitors. hit rate 15% among 420,000. AID 686978, 2013; note: potency is the fitted concentration of half-maximal effect; % is set by controls: 0 for no effect and ±100 for the full control effect; nearly all actives have a fitted effect of over 55% in size
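Chicken DT40 Tdp1-/- cells complemented with human TDP1, screened without camptothecin (DMSO vehicle only), 400 cells/well. Compounds pin-transferred, cells incubated at 37 °C for at least 48 hr. Growth read as ATP-dependent luminescence (CellTiter-Glo, 30 min at RT).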
IL-1B inflam inh: qHTS for Inhibitors of Inflammasome Signaling: IL-1-beta AlphaLISA Primary Screen | THP-1 LPS/ATP IL-1B secretion, AlphaLISA, 16 h; hits give low values | activity change, % at 57.5 µM | hit rate 4.7% among 360,000 | AID 743279, 2014; in the data active = activity change below about -50%; inconclusive = mostly about -30% to -49%; note: % is set by controls: 0 for no effect and ±100 for the full control effect
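Secreted IL-1B measured by AlphaLISA bead assay after 16 h compound exposure of THP-1 cells; compounds (final up to 57.5 uM) added 1 h before LPS (250 ng/mL) and ATP (1.25 mM) stimulation; lower signal means less secretion.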
HepG2 tox: qHTS for Inhibitors of TGF-b: Cytotox Counterscreen. AID 588856, 2011. hit rate 0.76% among 410,000. HepG2 CAGA-GFP viability, ATP luminescence, 18 h. Potency, µM (doses to about 46.1 µM), inactives show at the top dose activity change, negative = cytotoxicity, usual class: cytotoxic; note: potency is the fitted concentration of half-maximal effect
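HepG2 CAGA-GFP cells (1000/well, DMEM with 1% FBS) received compound, then TGF-beta at 500 pg/mL final, and were incubated 18 hours at 37 degrees C. Viability was read by CellTiter-Glo luminescence. Media-only wells were set as complete cell-killing and DMSO as no toxicity.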
TDP1 block: qHTS Assay for Inhibitors of Tyrosyl-DNA Phosphodiesterase (TDP1); hit rate 0.28% among 350,000; Tyrosyl-DNA phosphodiesterase 1 (Homo sapiens), Q9NUW8; recombinant TDP1, AlphaScreen DNA substrate cleavage; Potency, µM (series often up to 130 µM), inactives show at the highest dose activity change, negative = inhibition, hits mostly inhibitors; note: potency is the fitted concentration of half-maximal effect; % is set by controls: 0 for no effect and ±100 for the full control effect; nearly all actives have a fitted effect of over 40% in size
Target sequence (Q9NUW8 whole entry, looked up): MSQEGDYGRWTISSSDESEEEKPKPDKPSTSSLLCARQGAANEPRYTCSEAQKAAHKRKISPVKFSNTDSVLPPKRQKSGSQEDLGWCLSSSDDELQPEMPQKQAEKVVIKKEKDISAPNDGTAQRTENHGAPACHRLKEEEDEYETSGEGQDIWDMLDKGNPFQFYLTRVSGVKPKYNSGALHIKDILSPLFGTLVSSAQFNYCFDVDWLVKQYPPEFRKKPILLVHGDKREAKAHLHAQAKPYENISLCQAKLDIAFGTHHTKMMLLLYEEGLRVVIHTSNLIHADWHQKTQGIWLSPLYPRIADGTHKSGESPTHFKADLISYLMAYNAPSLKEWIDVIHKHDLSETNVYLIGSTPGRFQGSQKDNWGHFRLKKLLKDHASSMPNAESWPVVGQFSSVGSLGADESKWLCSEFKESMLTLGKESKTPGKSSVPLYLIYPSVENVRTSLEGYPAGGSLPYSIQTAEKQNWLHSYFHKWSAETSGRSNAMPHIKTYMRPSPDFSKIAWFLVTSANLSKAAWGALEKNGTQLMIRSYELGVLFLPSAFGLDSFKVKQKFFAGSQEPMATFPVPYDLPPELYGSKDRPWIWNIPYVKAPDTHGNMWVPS
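Tdp1 1 nM final; 15 min RT w/ cpd; substrate 15 nM, 5 min; beads 10 ug/ml, 10 min; AlphaScreen read. Neg ctrl: no enzyme.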
TDP1 cell CPT: qHTS for Inhibitors of human tyrosyl-DNA phosphodiesterase 1 (TDP1): qHTS in cells in presence of CPT. chicken DT40 Tdp1-/-;hTDP1 cells + 20 nM CPT, ATP luminescence, 48 h. Potency, µM (doses to about 46.2 µM), for the others: top-dose activity change, negative = growth inhibition, hits mostly inhibitors. hit rate 12% among 420,000; note: potency is the fitted concentration of half-maximal effect; % is set by controls: 0 for no effect and ±100 for the full control effect; nearly all actives have a fitted effect of over 55% in size
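Chicken DT40 Tdp1-/- cells complemented with human TDP1, 400 cells/well, exposed to compounds plus 20 nM camptothecin for at least 48 h at 37 C; viability read as ATP content by CellTiter-Glo luminescence.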
TGFb inhibitor: qHTS for Inhibitors of TGF-b; HepG2 CAGA-GFP TGF-b/SMAD3 reporter, GFP fluorescence, 18 h; TGF-beta stimulated, 500 pg/mL final; hit rate 1.2% among 410,000; Potency, µM (highest dose often 46.1 µM), for the others: top-dose activity, negative = inhibition, most hits filed as inhibitors; AID 588855, 2011; note: potency is the fitted concentration of half-maximal effect; % is set by controls: 0 for no effect and ±100 for the full control effect; nearly all actives have a fitted effect of over 65% in size
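Per well, imaged GFP fluorescence of HEPG2 CAGA-GFP cells gives the signal; cells get compound, then TGF-beta (500 pg/mL final), 18 h at 37 degrees C; %Activity versus -TGF-beta and +DMSO controls.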
The depositor's hits bear a star; i = inactive; ? = inconclusive; . = not tested or not shown; [ ] = another dose, or the depositor's remark. Compounds with a hit are over-represented: about 19% of the library has one in this group of screens. Unless noted, calls come from the whole dose curve; as a rule, active = well fitted curve in the direction sought with a large enough effect; inconclusive = small, poorly fitted or top-dose-only effect, or another doubt; inactive = no such curve, though single readings can be large; an effect the other way counts as inactive or inconclusive.

SMILES | TDP1 cell noCPT | IL-1B inflam inh | HepG2 tox | TDP1 block | TDP1 cell CPT | TGFb inhibitor
Oc1ccc(/C=N/Nc2nc(N3CCCCCC3)nc(N3CCCCCC3)n2)c(O)c1 | ? | -99* | i | 5% | ? | ?
CCc1nc2ccc(C(=O)N(C)CCCN(C)C)cn2c1N(C)Cc1cc2ccccc2s1 | 21µM* | -9 | -45% | . | ? | -16%
Cc1ccc(-c2nnc(Nc3ccc(OCC(N)=O)cc3)c3ccccc23)cc1S(N)(=O)=O | 22% | 48 | 10% | . | -13% | 3%
COc1ccc(C(=O)NC2CC2)cc1OC1CCN(Cc2ccc(F)cc2F)CC1 | -27% | 1 | 0% | 1%[56.1 µM] | -28% | -33%
O=[N+]([O-])c1cc(Br)c(Nc2ccccc2)c([N+](=O)[O-])c1 | 0.92µM* | -98* | -121% | . | 0.82µM* | 18µM*
COc1ccc(OC)c(C(O)c2ncc(-c3ccccc3Cl)[nH]2)c1 (centres undefined) | -42% | 1 | -4% | . | -110% | -9%
Cc1ccc(N=C2NC(=O)/C(=C/c3cn(C)c4ccccc34)S2)cc1C | 18µM* | -25 | -6% | 6% | 18µM* | 30%
CCOC(=O)c1sc(N)c(C(N)=O)c1C | 4% | -1 | -13% | 3% | 3% | 5%
CCCc1nc(SCC(=O)N2CCOCC2)c2c(C)c(C)sc2n1 | ? | -8 | 1% | -9% | 12% | 0%
CC(C)COc1ccc(C(=O)Nc2nnc(S(=O)(=O)N(C)Cc3ccco3)s2)cc1 | ? | . | -11% | 3% | ? | -11%
CCCCn1c(N)c(N(CCOC)C(=O)c2cccc(S(=O)(=O)N(CC)c3ccccc3)c2)c(=O)[nH]c1=O | ? | 14 | 5% | 4% | -2% | 0%
O=[N+]([O-])c1cc(N=Nc2ccc3ccccc3c2)ccc1O | ? | 2 | -13% | . | 18µM* | -16%
CC1(C)CC(=O)C(N=Nc2cc(Cl)c(Cl)c(Cl)c2)=C(O)C1 | 0% | 32 | -20% | 8% | -1% | 12%
CCOc1ccccc1C(=O)Nc1nnc(CC)s1 | 21µM* | 14 | -9% | 3% | 16µM* | -5%
CC(NC(=O)/C(C#N)=C/c1ccco1)c1ccccc1 (centres undefined) | -22% | -21 | -16% | . | 5% | -27%
COc1ccc(Nc2c3c(c(C#N)c4nc5ccccc5n24)CCC3)cc1 | -12% | 26 | 3% | 0% | -13% | ?
CCOCC(=O)O | . | . | . | 2% | . | .
CCCCN1C(=O)/C(=C(/C#N)C(=O)N2CCCC2)c2ccccc21 | 21µM* | 9 | 0% | . | 16µM* | -6%
CCN1C(=O)N[C@H](c2ccc(Br)cc2)C(C(=O)OC)=C1C | -16% | 7 | -2% | 7%[21 µM] | -5% | -1%
C/C=C/c1ccc(OCCOc2cc(C=O)ccc2OC)c(OC)c1 | 26µM* | -11 | -22% | -11% | ? | ?
Cc1cccc(OCCn2c(SCC(N)=O)nc3ccccc32)c1 | 21µM* | . | -25% | 5%[12.3 µM] | ? | 4%
CN(c1ccccc1)S(=O)(=O)c1cc(C(=O)c2nccn2C)ccc1Cl | 16µM* | -22 | -4% | 2% | ? | 0%
COc1ccccc1CN1CCCCCC1 | 18µM* | -10 | -24% | . | ? | 15%

Source: PubChem BioAssay (National Center for Advancing Translational Sciences (NCATS))
